Sampled rows, rich in hits. Any-hit rate of the full collection: about 12%.
TDP1 block = TDP1 (human) enzyme inhibition; Q9NUW8; recombinant TDP1, AlphaScreen DNA substrate cleavage; Potency, µM (series often up to 130 µM), usual class: inhibitors; 350,000 compounds, 0.28% hits; further: nearly all actives have a fitted effect of over 40% in size
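AlphaScreen read-out: signal falls as enzyme removes the 3' tyrosine-FITC from a 5'-biotinylated DNA oligo (15 nM, 5 min, RT). Enzyme was E. coli-made recombinant Tdp1 at 1 nM, exposed to compound for 15 min beforehand; beads 10 ug/ml, 10 min.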
G9a inh = G9a (human) methyltransferase inhibition. Q96KQ7. G9a H3K9 monomethylation, AlphaScreen, 2 h. Potency, µM (series often up to 102 µM), hits mostly inhibitors. 350,000 compounds, 8.8% hits. AID 504332; further: nearly all actives have a fitted effect of over 75% in size
Target sequence (Q96KQ7 913-1193 limits assumed): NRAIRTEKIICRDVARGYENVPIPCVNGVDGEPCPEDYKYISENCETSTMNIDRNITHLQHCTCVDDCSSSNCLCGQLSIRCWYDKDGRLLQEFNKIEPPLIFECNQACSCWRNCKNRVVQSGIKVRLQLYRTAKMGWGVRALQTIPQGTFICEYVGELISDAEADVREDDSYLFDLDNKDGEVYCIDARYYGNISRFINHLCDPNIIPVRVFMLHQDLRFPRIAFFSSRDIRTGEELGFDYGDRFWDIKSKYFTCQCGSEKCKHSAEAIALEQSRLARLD
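Chemiluminescent proximity detection of H3K9 monomethylation, read after 10 min bead incubation in the dark. Reaction: 20 nM G9a, 500 nM biotin-H3K9 peptide, 20 uM SAM cofactor, 2 h, room temperature, following 15 min enzyme-compound preincubation.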
HP1b chromo inh = inhibitors of HP1-beta chromodomain binding to methylated histone tails; Potency, µM (doses to about 114 µM), actives largely listed as inhibitors; P83916; AlphaScreen HP1-beta / biotin-H3K9me3 peptide binding; 390,000 compounds, 0.56% hits; AID 540317; further: nearly all actives have a fitted effect of over 70% in size
Target sequence (P83916 whole entry, looked up): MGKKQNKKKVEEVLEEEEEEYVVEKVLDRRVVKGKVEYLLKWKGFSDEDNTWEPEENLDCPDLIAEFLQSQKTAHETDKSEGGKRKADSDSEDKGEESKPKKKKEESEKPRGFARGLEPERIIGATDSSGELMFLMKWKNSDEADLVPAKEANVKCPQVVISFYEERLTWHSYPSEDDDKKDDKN
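Compound inhibition of the preformed complex between 50 nM HP1-beta and 50 nM biotinylated H3K9me3 peptide was read by AlphaScreen. Buffer was PBS pH 7.4 with 0.01% Tween-20. Incubations ran 30 min at room temperature, with 10 ug/mL donor/acceptor beads.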
JMJD2A Tudor = JMJD2A Tudor domain (human) inhibition | AlphaScreen JMJD2A-Tudor / H3K4me3 peptide binding | Potency, µM (doses to about 114 µM), usual class: inhibitors | 390,000 compounds, 4.4% hits; further: nearly all actives have a fitted effect of over 50% in size
BAZ2B block = blocks human BAZ2B | Q9UIF8 | AlphaScreen BAZ2B-H3K14Ac peptide displacement | Potency, µM (titrated, usually from 114 µM), usual class: inhibitors | 360,000 compounds, 4.4% hits | AID 504333; further: nearly all actives have a fitted effect of over 60% in size
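BAZ2B (50 nM) with biotin-H3(5-23)K14Ac peptide (50 nM) in PBS pH 7.4, 0.01% Tween-20, preformed 30 min, then compound 30 min at room temperature; top concentration 110uM. AlphaScreen streptavidin donor/nickel chelate acceptor beads (10 ug/mL final), 20 min dark, signal read.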
Sfp inh = inhibitors of Bacillus subtilis Sfp phosphopantetheinyl transferase; Potency, µM, hits mostly inhibitors; Q9F4F7; Biochemical Sfp PPTase activity, qHTS; 310,000 compounds, 3.5% hits;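 further: the enzyme is Sfp with the accession as filed and its product quenches rhodamine fluorescence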
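Step 1, compound plus 15 nM Sfp-PPTase, 15 min, room temperature. Step 2, add rhodamine-CoA (5 uM) and BHQ-2-YbbR (12.5 uM). Step 3, read 525/598 nm fluorescence at 0 and 30 min.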
Of the large screens only hits and unclear results are named; the others gave an inactive call; ! = a repeat was not active. The call rests on the fitted dose curve; in most records, active means well fitted curve in the direction sought with a large enough effect; inconclusive means small, poorly fitted or top-dose-only effect, or another doubt; inactive means no such curve, though single readings can be large; an effect the other way counts as inactive or inconclusive.

O=C(NCCO)c1ccc2nc(-c3ccco3)c(-c3ccco3)nc2c1	G9a inh 1.4µM, HP1b chromo inh 45µM, JMJD2A Tudor 22µM, BAZ2B block inconclusive, Sfp inh 10µM (no result: TDP1 block)
CC1CCC(NC(=O)c2ccc3c(c2)N(Cc2ccccc2F)C(=O)c2ccccc2S3=O)CC1 (centres undefined)	none (no result: Sfp inh)
Cc1cc(NCCCn2ccnc2)n2nc(C)c(-c3ccccc3)c2n1	JMJD2A Tudor inconclusive, BAZ2B block inconclusive
CC1CN(CCCCSc2ccc(Cl)cc2)CC(C)O1 (centres undefined)	G9a inh 22µM, HP1b chromo inh inconclusive, JMJD2A Tudor 18µM, BAZ2B block inconclusive (no result: TDP1 block)
COc1cccc2cc(C(=O)N3C(C)CCCC3C)c(=O)oc12 (centres undefined)	none
O=C(NCC(c1cccs1)N1CCOCC1)c1ccccc1NS(=O)(=O)c1cc([N+](=O)[O-])ccc1Cl (centres undefined)	G9a inh 45µM
CC(=O)Nc1sc(N/N=C\c2cccc(Cl)c2)nc1-c1cccs1	G9a inh 10µM, HP1b chromo inh inconclusive, JMJD2A Tudor inconclusive
COc1ccc(C(=O)N/C(=C\c2cn(S(=O)(=O)N(C)C)c3ccccc23)C(=O)NCCCn2ccnc2)cc1	JMJD2A Tudor inconclusive, BAZ2B block 31.6µM
O=C(CC1CC2CCC1C2)Nc1nc(-c2ccccn2)cs1 (centres undefined)	G9a inh 20µM, BAZ2B block 44.7µM, Sfp inh 35.5µM
O=C1c2ccccc2C(=O)N1Nc1ccccc1	none
Cc1cc(Cl)c(OCCCCNC(C)(C)C)c(Br)c1	G9a inh 8.9µM, BAZ2B block inconclusive (no result: HP1b chromo inh, JMJD2A Tudor)
Cc1nnc(SCC(=O)N(Cc2ccccc2)C(C)(C)C)[nH]c1=O	none
O=Cc1ccc2ccc3cccnc3c2n1	G9a inh inconclusive, JMJD2A Tudor 63µM, BAZ2B block inconclusive (no result: TDP1 block)
COC(=O)c1ccc(COn2nnc3ccccc32)cc1	none
CCc1c(C)sc(NC(=O)Cn2nc(C)c([N+](=O)[O-])c2C)c1C(N)=O	G9a inh 3.5µM, HP1b chromo inh inconclusive, Sfp inh 11µM
COc1ccc(NC(=O)COC(=O)C2CC2)c(OC)c1	none (no result: Sfp inh)
NC(=O)C1CCN(c2oc(-c3ccc(F)cc3)nc2S(=O)(=O)c2ccccc2)CC1	none (no result: Sfp inh)
CCCn1c2ccccc2c2nnc(SCc3[nH]c(=O)[nH]c3C(=O)CCCCC(=O)OCC)nc21	G9a inh inconclusive, Sfp inh 25µM
Cc1ccc(-c2nnc(CCC(=O)NCC3C4CC5CC(C4)CC3C5)o2)s1 (centres undefined)	none
CN(Cc1ccccc1)C(=O)c1[nH]cnc1C(=O)Nc1nccs1	JMJD2A Tudor 56µM, BAZ2B block 25µM (no result: Sfp inh)
COc1ccc(CCNC(=O)CSc2nnc(-c3ccco3)c(-c3ccco3)n2)cc1OC	G9a inh 8.9µM, BAZ2B block 45µM, Sfp inh 20µM (no result: TDP1 block, HP1b chromo inh, JMJD2A Tudor)
Cc1ccc(-n2c(-c3ccccc3)c[nH]c2=S)cc1	G9a inh 2.8µM, JMJD2A Tudor 11µM
COC(=O)c1sc2cccc(F)c2c1S(=O)(=O)NCc1ccccc1Cl	none (no result: Sfp inh)
CNC(=O)C[C@@H](N)C(=O)N[C@@H](C(=O)N[C@@H]1C(=O)N2[C@@H]1SC(C)(C)[C@@H]2C(=O)O)c1ccc(O)cc1	Sfp inh inconclusive (no result: TDP1 block, HP1b chromo inh, JMJD2A Tudor, BAZ2B block)
O=C(Cn1ncc2c1-c1ccccc1OC2)N1CCN(c2ccccc2F)CC1	none (no result: Sfp inh)
CN(C)S(=O)(=O)c1ccc(N2CCCC2)c(C(=O)Nc2ccc(F)cc2F)c1	G9a inh 11.2µM (no result: Sfp inh)
CCOc1ccc(N2C(=O)c3cccnc3C2=O)cc1	JMJD2A Tudor inconclusive, BAZ2B block 56.2µM
CCOC(=O)c1cnc(-n2nc(C)cc2C)nc1Nc1ccc(O)cc1	G9a inh inconclusive
O=c1[nH]c(NC2CCCCC2)nnc1Cc1ccccc1	G9a inh inconclusive, JMJD2A Tudor 50.1µM
COc1ccccc1C1C(C(C)=O)=C(O)C(=O)N1CCc1ccccc1 (centres undefined)	G9a inh 44.7µM
CCOc1ccc(CN2CCNC(=O)C2CC(=O)NCCC2=CCCCC2)cc1 (centres undefined)	BAZ2B block inconclusive
Cc1ccc(F)cc1NC(=O)CSc1n[nH]c(N)n1	none (no result: G9a inh, BAZ2B block, Sfp inh)
COc1ccc(N2CCN(C(=O)c3ccccc3NS(=O)(=O)c3ccc(C)cc3)CC2)cc1	G9a inh 50µM, JMJD2A Tudor inconclusive, BAZ2B block inconclusive
Oc1ccccc1/C=N/n1c(-c2ccccc2)n[nH]c1=S	G9a inh 1.6µM, JMJD2A Tudor 25µM, BAZ2B block inconclusive, Sfp inh inconclusive (no result: TDP1 block)
C/C(=N/OC(=O)c1ccccc1)c1oc(C)nc1C	none (no result: G9a inh)
Cc1cc(=O)n2nc(N3CCCC(C(=O)Nc4ccc(C)c(C)c4)C3)sc2n1 (centres undefined)	none (no result: TDP1 block)
Cc1cc(SCC(=O)O)nc2ccccc12	none
CCN(CC)CCSc1nc2ccccc2c(=S)n1-c1ccccc1	G9a inh inconclusive, HP1b chromo inh inconclusive, JMJD2A Tudor 50.1µM, BAZ2B block inconclusive
Oc1ccc(N=Nc2ccc3c(c2)OCCO3)c2ncccc12	G9a inh 11.2µM, JMJD2A Tudor inconclusive, BAZ2B block inconclusive
NC(=O)CC[C@H](NC(=O)c1ccc(F)cc1)C(=O)OCC(=O)NCc1ccc(F)cc1	JMJD2A Tudor 14µM
COc1ccccc1C1CCN(c2cc(O)ccc2[N+](=O)[O-])CC1	HP1b chromo inh inconclusive, JMJD2A Tudor 50µM, BAZ2B block 25µM (no result: G9a inh)
CN1CCN(CCNC(=O)Nc2ccccc2C(F)(F)F)CC1	none
Cc1ccc(N2CCN(C(=O)c3ccccc3NC(=O)c3ccccc3C(=O)O)CC2)cc1	G9a inh 56µM
CC1CCN=C(N)S1 (centres undefined)	G9a inh 3.16µM (no result: BAZ2B block, Sfp inh)
O=C1CCN(Cc2ccccc2)C=C1c1ccc2ccccc2c1	JMJD2A Tudor 45µM (no result: G9a inh, BAZ2B block, Sfp inh)
CCC(=O)NC(c1ccc(OC)cc1)c1cc(Cl)c2cccnc2c1O (centres undefined)	none
Cc1cc(/C=N/NC(N)=S)c(C)n1-c1ccc(Br)cc1	BAZ2B block inconclusive
CCSc1nccc(-c2nn(-c3ccc(C)cc3)ccc2=O)n1	G9a inh 79µM
COC1(OC)N=C(N)C2(C#N)C(c3ccc(C)cc3)C12C#N (centres undefined)	G9a inh inconclusive, BAZ2B block inconclusive
NNc1nc2c(Cl)ccc(Cl)c2s1	G9a inh inconclusive, JMJD2A Tudor 45µM, BAZ2B block 50µM
O=C(CSCc1ccc(F)cc1)Nc1ccc(N2CCOCC2)cc1N1CCOCC1	none (no result: Sfp inh)
Cn1c(=O)c(-c2cccc(Cl)c2)nc2cncnc21	none (no result: TDP1 block, HP1b chromo inh, JMJD2A Tudor, BAZ2B block)
CN1CCN(c2cc3c(c4c2[nH]c2ccccc24)C(=O)CC(C)(C)C3)CC1	G9a inh 56µM, JMJD2A Tudor inconclusive, Sfp inh inconclusive
O=C(CNC(=S)N(Cc1ccccc1)Cc1cccnc1)NC1CCCCC1	none
Cc1ccc(Cc2c[nH]c(=S)s2)cc1	G9a inh 7.08µM, JMJD2A Tudor inconclusive, BAZ2B block inconclusive, Sfp inh inconclusive
